Most compounds without a hit are left out; they make up all but 19% or so of the library.
HT1080 IDH1KD tx: HT-1080 IDH1 knockdown cell toxicity (counter line). AID 686971. HT-1080 IDH1 knockdown viability, ATP luminescence, 48 h. actives 2% (n = 360,000). Potency, µM (series often up to 46.1 µM), without a hit: at the highest dose activity, negative = toxicity, actives largely listed as cytotoxic;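 also: potency is read from the fitted curve at half-maximal effect; 0% = DMSO wells and -100% = cell-free medium wells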
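Cytotoxicity counter-line: IDH1KD HT-1080, 48 h, CellTiter-Glo. Curves classed by r2, magnitude and activity.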
TDP1 cell noCPT: qHTS for Inhibitors of human tyrosyl-DNA phosphodiesterase 1 (TDP1): qHTS in cells in absence of CPT | DT40 Tdp1-/- hTDP1 cells, no CPT, ATP luminescence, 48 h | Potency, µM (top dose mostly 46.2 µM), without a hit: at the top dose activity change, negative = growth inhibition, most hits filed as inhibitors | actives 15% (n = 420,000); also: potency is read from the fitted curve at half-maximal effect; nearly all actives have a fitted effect of over 55% in size
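A cellular qHTS used chicken DT40 cells lacking endogenous Tdp1 but carrying stably transfected human TDP1. Compounds were applied without camptothecin, and cell growth kinetics were judged by ATP-dependent luminescence after ≥48 hr.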
IL-1B inflam inh: blocks inflammasome-driven IL-1 beta release | actives 4.7% (n = 360,000) | AID 743279 | activity change, % at 57.5 µM | THP-1 LPS/ATP IL-1B secretion, AlphaLISA, 16 h; hits give low values; in the data active = activity change below about -50%; inconclusive = mostly about -30% to -49%
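Secreted IL-1B measured by AlphaLISA bead assay after 16 h compound exposure of THP-1 cells; compounds (final up to 57.5 uM) added 1 h before LPS (250 ng/mL) and ATP (1.25 mM) stimulation; lower signal means less secretion.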
DT40 TDP1 CPT: growth inhibition of DT40 Tdp1-/-;hTDP1 cells with camptothecin (screen for TDP1 inhibitors); chicken DT40 Tdp1-/-;hTDP1 cells + 20 nM CPT, ATP luminescence, 48 h; AID 686979; Potency, µM (top dose mostly 46.2 µM), inactives show at the top dose activity change, negative = growth inhibition, usual class: inhibitors; actives 12% (n = 420,000); also: potency is read from the fitted curve at half-maximal effect; nearly all actives have a fitted effect of over 55% in size
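Cell growth measured by CellTiter-Glo luminescence after a minimum 48 h, 37 C compound exposure with 20 nM CPT in Tdp1-knockout DT40 cells stably expressing hTDP1, seeded 400/well; qHTS titration format.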
HT1080NT lethal: kills 2HG-producing HT-1080-NT fibrosarcoma cells | actives 1.6% (n = 360,000) | HT-1080-NT fibrosarcoma viability, CellTiter-Glo ATP luminescence, 48 h | AID 686970 | Potency, µM (series often up to 46.1 µM), inactives show top-dose activity, negative = less viability, actives largely listed as cytotoxic;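 also: NT is the 2HG producing partner of a matched IDH1 knockdown line; potency is read from the fitted curve at half-maximal effect; 0% = DMSO-treated cells and -100% = media-only wells without cells; nearly all actives have a fitted effect of over 55% in size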
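Toxicity toward the 2HG-producing NT line was scored as %Activity, normalised to DMSO and no-cell wells, from CellTiter-Glo luminescence after 48 hours' treatment.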
Numbers without * were called inactive; i = inactive; ? = inconclusive; · = no result given; [ ] = remark or other dose. Unless noted, calls follow the shape of the dose curve; as a rule, active = well fitted curve in the direction sought with a large enough effect; inconclusive = small, poorly fitted or top-dose-only effect, or another doubt; inactive = no such curve, though single readings can be large; an effect the other way counts as inactive or inconclusive. Unless noted, % is scaled to controls: 0 for no effect and ±100 for the full control effect.

SMILES | HT1080 IDH1KD tx | TDP1 cell noCPT | IL-1B inflam inh | DT40 TDP1 CPT | HT1080NT lethal
O=C(NCC(c1ccco1)N1CCc2ccccc2C1)c1ccc(Br)cc1 (stereo unspecified) | 1% | 23µM* | -4 | ? | 6%
COc1ccc(CCNC(=O)NCc2noc3ccccc23)c(OC)c1 | · | 21µM* | · | ? | ·
Cc1ccc(OCC(=O)Nc2ccc(N3CCN(C(=O)c4ccco4)CC3)cc2)cc1 | -15% | 23µM* | -59* | ? | -18%
CCN(CC)CCNC(=O)C(=O)Nc1c2c(nn1-c1ccc(F)cc1)CSC2 | · | -24% | · | -25% | ·
O=C1S/C(=C\C=C\c2ccco2)C(=O)N1c1ccc(O)cc1 | ? | ? | -97* | 18µM* | ?
COc1ccc(NS(=O)(=O)c2ccc(NC(=O)C3CC3)cc2)cc1 | 2% | 9.2µM* | 4 | 8.2µM* | -1%
Cc1ccc(Cl)cc1N1CCN(C(=O)CCCn2c(=O)c3cccn3c3cccnc32)CC1 | -2% | 29µM* | -9 | ? | -1%
COc1ccc(-c2csc(Nc3cccc(C)n3)n2)cc1 | -19% | ? | -6 | ? | -19%
CCCCn1c(/N=C/c2ccccc2NS(=O)(=O)c2ccc(C)cc2)nc2ccccc21 | -24% | 23µM* | -7 | ? | -19%
CN(CC(=O)Nc1ccncc1)S(=O)(=O)c1ccc(Br)cc1 | -24% | ? | -7 | ? | -15%
Cc1cc(=O)[nH]c2nnc(SCC(N)=O)n12 | · | 7% | · | 0% | ·
Cc1ccc(Cn2c(=N)c(C(=O)NCC3CCCO3)cc3c(=O)n4cccc(C)c4nc32)cc1 (stereo unspecified) | 1% | 9.2µM* | -55* | 7.3µM* | 0%
CC(=O)C1=C(c2ccccc2)N(C(C)=O)n2c(nnc2C2CCCCC2)S1 | · | 4.6µM* | · | ? | ·
COC(=O)c1c(NC(=O)/C=C/c2ccc(OC)c(OC)c2)sc2c1CCC2 | · | 9.2µM* | · | ? | ·
COc1cccc(C2(C)NC(=O)N(CC(=O)Nc3ccc(N4CCOCC4)cc3)C2=O)c1 (stereo unspecified) | 11% | -5% | 4 | -25% | 6%
COc1cccc(OC2(C)CCN(Cc3cccn3-c3nccs3)C2)c1 (stereo unspecified) | -18% | 21µM* | 9 | 23µM* | -29%
Cc1cccc(NC(=O)c2ccc(-c3nc(CSc4ccccc4)c(C)o3)cc2)c1C | · | ? | · | 5.2µM* | ·
CN(C(=O)CSc1nnc(COc2ccccc2)o1)c1ccccc1 | · | -14% | · | -17% | ·
CCCCn1c(N)c(N(CCOC)C(=O)c2ccc(COc3ccccc3)o2)c(=O)[nH]c1=O | 1% | -6% | 4 | 0% | 4%
Cc1cccc(N(CC(=O)NCCC2=CCCCC2)S(C)(=O)=O)c1C | 7% | ? | 10 | 16µM* | 6%
CNS(=O)(=O)c1cn(CC(=O)N2CCN(c3ccccc3F)CC2)cc1S(=O)(=O)NC | · | -25% | · | -4% | ·
O=C(CN1CCN(CC(=O)Nc2ccccc2Cl)CC1)Nc1ccc(F)c(F)c1 | -2% | 23µM* | -22 | ? | -5%
Cc1ccc(CNC(=O)C2c3ccccc3C(=O)N3CCc4ccccc4C23)o1 (stereo unspecified) | ? | 23µM* | -4 | ? | -1%[9.24 µM]
CCCCCC(=O)N1C[C@H](O)[C@@H](n2cc(C3CC3)nn2)C[C@@H]1c1ccc(C)cc1 | -2% | ? | -10 | ? | -2%
O=[N+]([O-])c1ccc(Nc2nc(N3CCOCC3)nc(N3CCOCC3)n2)cc1 | 24% | ? | -21 | ? | 22%
SMILES | HT1080 IDH1KD tx | TDP1 cell noCPT | IL-1B inflam inh | DT40 TDP1 CPT | HT1080NT lethal
CCc1c(C(=O)N/N=C/c2cccs2)nnn1-c1nonc1N | 2% | ? | 0 | 9% | -1%
CCCCNC(=O)O[C@@H]1C[C@H]2CCCC(=O)N3CC[C@@H](C1)[C@@H]23 | 25% | -1% | 10 | 8% | 22%
O=C(Nc1ccc(Cl)c(Cl)c1)OCCNC(=O)c1ccncc1 | -22% | 23µM* | -10 | ? | -21%
COc1ccccc1CN(C)C(=O)c1sccc1-c1ccccc1 | -16% | ? | i | ? | -6%
COC(=O)CC(NC(=O)c1cccs1)c1ccc(OC)c(OC)c1 (stereo unspecified) | 3% | 14% | 18 | 0% | 13%
C=CCN1CCN(C(=O)c2cc3c(s2)CCC(CC)C3)CC1 (stereo unspecified) | 0% | 16µM* | -14 | ? | 10%
CN1C(=O)/C(=N\OC(=O)c2cccc3ccccc23)c2ccccc21 | ? | 13µM* | -100* | 12µM* | 13µM*
CCN(CC)CCNC(=O)COc1ccc(OC)cc1 | 4% | 11% | 9 | 18% | 7%
O=C(O)c1cc(-c2ccccc2)c(N2CCOCC2)s1 | -2% | 2% | 8 | -6% | 1%
CCOC(=O)c1c(NC(=O)CSc2nnc(CNc3ccc(F)cc3)o2)sc(C(C)=O)c1C | 0% | ? | -2 | -14% | -1%
Clc1cccc2c1CCN(Cc1nc(-c3cnccn3)no1)C2 | -15% | -13% | -9 | -5% | -18%
Oc1ccc(C=NNc2ccccn2)c(O)c1 | ? | 2.9µM* | 20 | 4.1µM* | -27%
CCOC1=C2[C@@H](CN(S(=O)(=O)c3ccc(C)cc3)[C@H]2c2cccs2)[C@H]2C(=O)N(c3ccccc3)C(=O)[C@H]2C1 | 5% | ? | 19 | -15% | 6%
CCN(CC(=O)Nc1ccccc1C(F)(F)F)C(=O)c1ccc(NC(=O)c2cccs2)cc1 | 7% | 21µM* | -17 | 15µM* | -1%
CCCCCC(=O)/C=C/C=C\CCCCCCCC(=O)O | · | 3%[0.628 µM] | · | 3%[0.628 µM] | ·
